The values that follow come from PubChem BioAssay AID651860 (Broad Institute, 2012).

Results with a measured potency or affinity are listed apart. A number with no mark means an inactive call. The source made the active and inactive calls.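 Rule for the calls: active = compounds lowering HepG2 cell ATP luminescence with a fitted half-maximal concentration at most twice the top tested dose; inconclusive = flat fit with 30 to 70 percent signal loss, or poor fit; inactive = the rest.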

This assay can be described thus: HepG2 cell cytotoxicity, dose response, cytotoxicity control, luminescence plate reader, powder samples, set 2 (AID 651860). Conditions: HepG2 viability, CellTiter-Glo ATP luminescence, 48 h; series mostly up to 26 µM; activity change, negative = cytotoxic: at the top concentration. A general note: Cellular ATP, detected with luciferase, serves as a proxy for viable cell number.
As for `O=C(O)C1CCCCC1C(=O)NCC1c2ccccc2CCN1C(=O)Cc1ccccc1` (centres undefined), the “activity change, negative = cytotoxic” value was 7.56%.
Regarding `Cc1ccc(S(=O)(=O)NC(=O)[C@@H]2c3ccccc3CCN2C(=O)[C@@H]2CCCC[C@@H]2C(=O)O)cc1`, the compound was called inactive.
Consider `CCOC(=O)C(C(=O)OCC)c1cc(CN2C(=O)c3ccccc3C2=O)c2ccccc2n1`, for which the “activity change, negative = cytotoxic” value is 7.52%.
On the same count and under the same terms, with `O=C(Cc1ccccc1)NC[C@@H]1c2ccccc2CCN1C(=O)[C@@H]1CCCC[C@@H]1C(=O)O` the figure was 0.039%.
The same measure, in the same setting: next, `O=C(O)/C=C\C(=O)N1CCc2ccccc2C1CN1C(=O)c2ccccc2C1=O` (centres undefined): 3.21%.
Still for that read-out and setting: with `Cc1cc(C)c(S(=O)(=O)Nc2nc(NCCO)nc3ccccc23)c(C)c1` the figure was -0.961%.
Consider `COC(=O)C1CCCCC1C(=O)N1CCc2ccccc2C1CN1C(=O)c2ccccc2C1=O` (centres undefined), for which the “activity change, negative = cytotoxic” value is -1.95%.
The same measure, in the same setting: next, `CC(=O)Nc1cc(NS(=O)(=O)c2c(C)cc(C)cc2C)c2ccccc2c1O`: 7.31%; `O=C(O)CCCC(=O)N1CCc2ccccc2C1CN1C(=O)c2ccccc2C1=O` (centres undefined): -4.83%.
On the same count and under the same terms, next, `Cc1ccc(S(=O)(=O)Nc2cc(C(C(=O)OC(C)C)C(=O)C(F)(F)F)c(O)c3ccccc23)c(C)c1` (centres undefined): -11.9%.
Same read-out and setting: with `O=C(Oc1cc(CN2C(=O)c3ccccc3C2=O)c2ccccc2[n+]1[O-])c1cccc(Cl)c1` the figure was -8.9%; with `COC(=O)[C@@H]1CCCC[C@@H]1C(=O)N1CCc2ccccc2[C@@H]1CN1C(=O)c2ccccc2C1=O`, -17.5%.
For `O=C(O)[C@H]1C2C=CC(C2)[C@H]1C(=O)N1CCc2ccccc2C1CN1C(=O)c2ccccc2C1=O` (some centres undefined), the “activity change, negative = cytotoxic” value is -3.78%.
Still for that read-out and setting: with `Cc1ccc(S(=O)(=O)NC[C@@H]2c3ccccc3CCN2C(=O)[C@@H]2CCCC[C@@H]2C(=O)O)c(C)c1` the figure was 7.93%; with `CC(C)OC(=O)C(C(=O)C(F)(F)F)c1cc(NS(=O)(=O)c2ccccc2)c2ccccc2c1O` (centres undefined), -11.9%; with `O=C(NCCO)c1ccccc1C(=O)NC[C@@H]1c2ccccc2CCN1C(=O)C1CCCCC1C(=O)O` (some centres undefined), -4.28%.
Same read-out and setting: with `O=C(O)[C@H]1CCCC[C@H]1C(=O)N1CCc2ccccc2C1` (racemic) the figure was -1.55%.
Same read-out and setting: with `O=C1c2ccccc2C(=O)N1C[C@H]1NCCc2ccccc21` the figure was 12.9%.
For `COC(=O)[C@H]1CCCC[C@H]1C(=O)N1CCc2ccccc2[C@H]1CN1C(=O)c2ccccc2C1=O`, the “activity change, negative = cytotoxic” value was 7.57%.
`COC(=O)CNc1nc(NS(=O)(=O)c2c(C)cc(C)cc2C)c2ccccc2n1`: the “activity change, negative = cytotoxic” value was -1.27%.
The same measure, in the same setting: with `O=C(O)C1CCCCC1C(=O)N1CCCCC1CN1C(=O)c2ccccc2C1=O` (centres undefined) the figure was -10.9%.
Consider `O=C1c2ccccc2C(=O)N1CC1c2ccccc2CCN1C(=O)Cc1ccccc1` (centres undefined), for which the activity change, negative = cytotoxic is -3.5% [at 6 µM].
On the same count and under the same terms, with `O=C(O)[C@H]1CCCC[C@H]1C(=O)N1CCc2ccccc2C1CCN1C(=O)c2ccccc2C1=O` (some centres undefined) the figure was 3.26%; with `O=C(NC[C@@H]1c2ccccc2CCN1C(=O)[C@@H]1CCCC[C@@H]1C(=O)O)c1ccc(CN2CCOCC2)cc1`, -12.1%; with `Cc1ccc(S(=O)(=O)NNc2nc(NCC(N)=O)nc3ccccc23)cc1`, -9.05% [at 12 µM].
Take `O=C(NC[C@@H]1c2ccccc2CCN1C(=O)[C@@H]1CCCC[C@@H]1C(=O)O)c1ccccc1CO`: the “activity change, negative = cytotoxic” value was -0.395%.
With `O=C(O)C1CCCCC1C(=O)N1CCc2ccccc2[C@H]1C(=O)NCCc1ccccc1` (some centres undefined), the “activity change, negative = cytotoxic” value was -10.2%.
On the same count and under the same terms, next, `O=C(NCCCN1CCOCC1)c1ccccc1C(=O)NC[C@@H]1c2ccccc2CCN1C(=O)C1CCCCC1C(=O)O` (some centres undefined): -16.8%; `Cc1cc(C)c(S(=O)(=O)Nc2cc(C(C(=O)OCc3ccccc3)C(=O)OCc3ccccc3)c(O)c3ccccc23)c(C)c1`: -14.8%.
The same measure, in the same setting: next, `C[C@@H](NC(=O)C1CCCC[C@H]1C(=O)O)c1ccccc1` (mixture of isomers): 0.345%.
Still for that read-out and setting: with `CCOC(=O)Cc1nc(NS(=O)(=O)c2c(C)cc(C)cc2C)c2ccccc2n1` the figure was 2.6%.
`O=C(O)Cc1ccccc1C(=O)N1CCc2ccccc2[C@H]1CN1C(=O)c2ccccc2C1=O`: the “activity change, negative = cytotoxic” value was -3.12%.
Same read-out and setting: next, `COC(=O)[C@@H]1CCCC[C@@H]1C(=O)N1CCc2ccccc2[C@H]1CN1C(=O)c2ccccc2C1=O`: -4.15%; `O=C(O)C1CCCCC1C(=O)N1CCc2ccccc2C1CN1Cc2ccccc2C1=O` (centres undefined): -6.56%.
